The list is not random: actives were taken first. Their share in the collection is about 1.3%.
PME-1 primary – blocks human protein phosphatase methylesterase 1. Q9Y570. recombinant PME-1, FP-Rh probe fluorescence polarization. inhibition, % at 5.9 µM. hit rate 0.53% among 320,000;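 active means inhibition above the campaign mean of all compounds plus 3 SD, cut at about 26% in these data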;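 further: competitive labeling of PME-1 active site by serine hydrolase directed probe; 0% = PME-1 with DMSO and 100% = wells lacking PME-1 enzyme; inhibitors block probe labeling so polarization falls and inhibition rises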
Target sequence (Q9Y570 whole entry, looked up): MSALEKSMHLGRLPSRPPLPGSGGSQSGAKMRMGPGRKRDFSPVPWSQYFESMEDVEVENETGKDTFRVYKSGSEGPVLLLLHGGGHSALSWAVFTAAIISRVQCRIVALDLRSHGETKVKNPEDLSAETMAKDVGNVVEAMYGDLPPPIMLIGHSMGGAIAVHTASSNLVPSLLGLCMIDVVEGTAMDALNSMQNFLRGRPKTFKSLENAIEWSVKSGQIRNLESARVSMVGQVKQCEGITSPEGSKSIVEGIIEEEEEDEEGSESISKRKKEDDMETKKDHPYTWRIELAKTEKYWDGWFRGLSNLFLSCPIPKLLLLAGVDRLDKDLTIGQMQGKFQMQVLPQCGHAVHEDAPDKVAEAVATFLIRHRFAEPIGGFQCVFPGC
LYPLA1 counter – counter-screen for PME1 inhibitors: inhibitors of human LYPLA1. O75608. recombinant LYPLA1, FP-Rh probe fluorescence polarization. inhibition, % at 5.9 µM. hit rate 0.16% among 320,000. AID 2174;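 active means inhibition above the mean of all tested compounds plus 3 SD, set per campaign, cut at about 14% in these data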;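 further: inhibitors block serine hydrolase probe labeling of LYPLA1 so polarization falls; 0% = enzyme with DMSO and 100% = wells lacking LYPLA1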
Target sequence (O75608 whole entry, looked up): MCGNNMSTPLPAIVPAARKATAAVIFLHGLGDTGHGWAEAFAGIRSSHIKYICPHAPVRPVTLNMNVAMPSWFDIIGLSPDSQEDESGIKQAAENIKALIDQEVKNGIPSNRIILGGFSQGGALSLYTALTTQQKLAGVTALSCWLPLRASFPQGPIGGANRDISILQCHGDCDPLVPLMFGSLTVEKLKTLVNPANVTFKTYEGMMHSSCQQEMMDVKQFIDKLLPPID
PREPL inhibitor – human PREPL enzyme inhibition | recombinant PREPL, fluorescence polarization activity-based probe | inhibition, % at 5.96 µM | hit rate 0.68% among 320,000 | Q4J6C6 | AID 2751; in the data active means inhibition above about 43%;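 further: 0% = enzyme with DMSO and 100% = wells lacking enzyme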
Fam108B counter – Fam108B inhibition, counter-screen for RBBP9 inhibitors | recombinant Fam108B, FP-Rh probe fluorescence polarization | inhibition, % at 9.51 µM | hit rate 0.33% among 300,000 | AID 1947;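 active means inhibition above the screen mean inhibition plus 3 SD, computed separately per campaign, cut at about 18% in these data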;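 further: inhibitors lower polarization as less probe binds the enzyme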
LYPLA2 counter – counter-screen for PME1 inhibitors: inhibitors of human LYPLA2. AID 2177. inhibition, % at 5.9 µM. hit rate 0.38% among 320,000. recombinant LYPLA2, FP-Rh probe fluorescence polarization;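 active means inhibition above the screen-wide mean plus 3 SD, limit set per campaign, cut at about 26% in these data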;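 further: 0% = LYPLA2 with DMSO and 100% = wells lacking LYPLA2 enzyme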
LYPLA2 conf – counter-screen for PME1 inhibitors: confirmation of human LYPLA2 inhibitors; hit rate 72% among 1,100; inhibition, % at 5.9 µM; recombinant LYPLA2, FP-Rh probe fluorescence polarization; shares compounds with LYPLA2 counter;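 active means mean inhibition across replicates above the hit cutoff set in the primary screen, cut at about 26% in these data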;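 further: blocked labeling of the enzyme by serine hydrolase FP-Rh probe lowers polarization; 0% = enzyme with DMSO and 100% = wells lacking LYPLA2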
LYPLA2 ABPP – LYPLA2 (human) inhibition, late stage results; shares compounds with LYPLA2 counter; rhLYPLA2 in mouse brain proteome, gel ABPP FP-Rh; inhibition, % at 20 µM; hit rate 30% among 150;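 active means inhibition of LYPLA2 enzyme probe labeling above about 50%, limit read from the data; inactive means inhibition below that limit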;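 further: loss of FP-Rh probe labeling of the LYPLA2 gel band measured as band density; 0% = DMSO only control band and 100% = blank gel background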
The depositor's hits bear a star; nt = no result shown.

SMILES	PME-1 primary	LYPLA1 counter	PREPL inhibitor	Fam108B counter	LYPLA2 counter	LYPLA2 conf	others
COc1ccc(C2=NOC(COc3ccc4c(C)cc(=O)oc4c3)C2)c(OC)c1 (centres undefined)	-7	2	2	3	28*	24
O=C1CSC(=Nc2ccc(Cl)cc2)N1Cc1ccco1	4	8	2	-6	26*	28*
CCN(CC)C(=O)c1ccc(S(=O)(=O)N2CCC(c3nc4ccccc4s3)CC2)cc1	8	6	-13	2	27*	16
CC(NC(=O)COC(=O)c1ccccc1SCC(=O)N1CCCC1)c1ccccc1 (centres undefined)	4	0	-9	0	3	nt
NC(=O)c1cc([N+](=O)[O-])ccc1Nc1ccccc1	7	-1	-4	2	39*	32*
CC(=O)c1sccc1NC(=O)c1ccccc1C(=O)O	0	3	16	3	-1	nt
Cc1nn(C(=O)Cn2ccc([N+](=O)[O-])n2)c(C)c1Cl	-4	1	3	-1	0	nt
CCCn1cc(C(=O)N(C)C2CCCN(Cc3ccccc3F)C2)c(C)n1 (centres undefined)	7	-1	3	5	1	nt
COc1cccc(NC(=O)COC(=O)c2c(-c3ccccc3)noc2C)c1	-4	-2	2	-1	28*	21
O=C1c2c(O)cc(O)cc2O[C@H](c2ccc(O)cc2)[C@H]1O	-1	0	2	-1	20	nt
CSC(=NC#N)N1CCN(C(=NC#N)SC)CC1	-2	-3	20	0	-6	nt
Cc1c(Br)c([N+](=O)[O-])nn1CC(=O)N1CCc2ccccc2C1	-2	7	14	2	7	nt
Cc1ccc(NC(=O)CN2C(=O)S/C(=C\c3cc(C)n(-c4cccc(C(=O)O)c4)c3C)C2=O)cc1	-4	-5	4	-1	48*	43*
COc1ccc(N2CCN(C3CC(=O)N(Cc4ccccc4)C3=O)CC2)cc1 (centres undefined)	4	-3	-3	2	0	nt
COc1ccccc1NC(=O)Cn1cnc2sc(C(=O)Nc3ccc(OC)c(OC)c3)c(C)c2c1=O	0	-4	-3	-5	20	nt
Cc1cccc(NS(=O)(=O)c2ccc(C(=O)N3CC(C)OC(C)C3)cc2)c1C (centres undefined)	20	-3	0	0	-4	nt
CCCC(=O)c1ccc(N2CCN(C(=O)c3ccc(Br)cc3)CC2)c(F)c1	2	3	1	1	39*	70*	LYPLA2 ABPP=8
Cc1ccc2nc(/C(C#N)=C/c3ccccc3C(=O)O)[nH]c2c1	1	-4	10	-2	-6	nt
O=C(O)Cn1c(-c2ccccc2)cc2ccccc21	0	-3	3	-1	-7	nt
Cc1c(N=Cc2ccco2)c(=O)n(-c2ccccc2)n1C	0	-2	0	-6	-2	nt
COc1ccc(NC(=O)c2cc3ccccc3o2)cc1S(=O)(=O)N1CCCCC1	nt	nt	7	nt	nt	nt
O=C(NNC(=O)c1cc2ccccc2oc1=O)c1ccccc1[N+](=O)[O-]	3	5	6	-2	27*	2
O=C(CNc1cccc2ccccc12)N/N=C/c1ccc[nH]1	-3	-1	16	0	-5	nt
COc1ccc(NC(=O)CSc2nnc(NC(=O)C3CCC3)s2)c(OC)c1	2	1	0	1	-1	nt
COc1ccc([C@H]2CC(=O)C=C(/C=C/c3ccccc3)C2)cc1OC	0	0	-24	nt	10	nt
SMILES	PME-1 primary	LYPLA1 counter	PREPL inhibitor	Fam108B counter	LYPLA2 counter	LYPLA2 conf	others
CCC(=O)Nc1nc(NCc2ccccc2OC)n(-c2ccccc2)n1	2	-3	-2	6	-6	nt
O=C(c1ccncc1)c1ccc(N2CCN(C3CC(=O)N(Cc4ccccc4)C3=O)CC2)cc1 (centres undefined)	-7	6	-5	1	28*	23
Cc1ncc([N+](=O)[O-])n1CC(=O)Nc1ccc(F)c(F)c1	-6	1	7	2	67*	60*	LYPLA2 ABPP=44
Cc1ccc2c(c1)C1C=CCC1C(C(=O)NCCCN1CCOCC1)N2 (centres undefined)	-3	0	18	1	0	nt
CC(C)(C)C(=O)Nc1ccc(C(=O)Nc2cccc(Oc3ccc(C(=O)O)c(C(=O)O)c3)c2)cc1	-8	2	0	-3	31*	21
CN(Cc1nc(-c2ccncc2)no1)S(=O)(=O)c1ccc(Br)cc1	9	5	-29	-2	37*	36*
CCC(=O)c1ccc(N2CCN(C(=O)c3ccc(Br)cc3)CC2)c(F)c1	2	3	4	-2	30*	48*
O=C(O)c1cccc(N2C(=O)c3ccc(Oc4ccc(Cl)cc4)cc3C2=O)c1	1	-3	8	-2	53*	68*	LYPLA2 ABPP=55*
Nc1ccc(C(=O)N/N=C\c2ccc(OC(=O)c3ccccc3Cl)cc2)cc1	-2	-5	23	0	-1	nt
CCOc1ccc(C(=O)C2CCN(C(=O)c3ccc([N+](=O)[O-])cc3)CC2)cc1	4	3	9	0	33*	31*
Cc1cc(N/N=C/c2ccccc2O)c2ccccc2n1	6	-4	27	9	2	nt
C=CCn1c(SCc2ccc(C(=O)O)cc2)nc2sc(C)c(C)c2c1=O	-3	-1	-2	-1	43*	37*
COCCNC(=O)c1sc2ncn(CC(=O)Nc3ccc(C)c(Cl)c3)c(=O)c2c1C	5	2	-1	4	50*	47*
COc1ccc(-c2cc(C)no2)cc1S(=O)(=O)N1CCN(c2cccc(C)c2)C(C)C1 (centres undefined)	-2	-4	3	0	32*	31*
CCCCC1CCC(c2nc(-c3ccccn3)no2)CC1 (centres undefined)	-7	8	-12	2	29*	38*
COc1ccccc1-c1noc(Cn2cc(S(=O)(=O)N3CCCC3)ccc2=O)n1	0	-3	19	nt	-2	nt
O=C(c1ccc(N2CCN(C(=O)c3ccccc3Br)CC2)cc1)c1cccc(F)c1	1	-1	16	-7	0	nt
O=C(CSc1ccc(Cl)cc1)N1CCN(c2ccc([N+](=O)[O-])cc2Cl)CC1	-2	1	-22	-1	31*	10
CC(=O)N1c2ccc(S(=O)(=O)NCC3CCC(C(=O)NCc4ccc(C)cc4)CC3)cc2CC1C (centres undefined)	1	-2	2	7	28*	28*
COC(=O)Cc1ccc(NC(=O)c2ccc3c(c2)C(=O)N(Cc2cccnc2)C3=O)cc1	3	4	1	2	28*	26*
Cc1cc(C)cc(Oc2coc3cc(OC(=O)c4cccs4)ccc3c2=O)c1	-1	2	20	-9	29*	18

From PubChem BioAssay
